Article PMC4552634, “A New Set of Chemical Starting Points with Plasmodium falciparum Transmission-Blocking Potential for Antimalarial Drug Discovery” (PLoS ONE, 2015)
Like-named read-outs stand apart in the source and are kept apart here. Among all 13,000 compounds or so, about 3,200 (25%) showed an effect of 50% or more. The list shows a part of the results.

Test system: P. falciparum stage V gametocytes
Design: BacTiter-Glo ATP luminescence viability of purified stage V gametocytes in 384-well plates, per cent inhibition versus DMSO
Conditions: 48 h, 5 µM, inhibitor

Row | SMILES | % Inhibition [%] | % Inhibition (% Inhibition) [%]
1 | COc1ccc(C=NNc2nc3ccccc3[nH]2)cc1O [TCMDC-124104] | -79.21 | 
2 | O=C(Nc1cccc(N2CCC(NCCCn3ccnc3)CC2)c1)c1cccc(C(F)(F)F)c1 [TCMDC-124663] | 36.86 | 
3 | C=CCOC(=O)N1CCC(CNCc2ccc(-c3cccc(-c4nc5cccc(C)c5[nH]4)c3)cc2)C1.O=C(O)C(F)(F)F (centres unmarked) [TCMDC-133039] | 9.6 | 
4 | CCCCCCCc1c(C)[nH]c2ccc(F)cc2c1=O [TCMDC-137269] | 73.68 | 
5 | O=C(CCNc1ccnc(NCCc2ccccc2)n1)Nc1ccccc1 [TCMDC-134809] | 42.97 | 
6 | COc1ccc2cc(C=NNc3nc4ccccc4[nH]3)c(Cl)nc2c1 [TCMDC-124889] | -71.34 | 
7 | CCCN1CCC(c2c[nH]c3ccc(NC(=O)Nc4cccc(Cl)c4Cl)cc23)CC1 [TCMDC-139182] | -83.82 | 
8 | C=CCOC(=O)N1CCC(CNCc2ccc(-c3cccc(-c4nc5cc(F)ccc5[nH]4)c3)cc2)C1.O=C(O)C(F)(F)F (centres unmarked) [TCMDC-133044] | 2.158 | 
9 | O=C(N[C@H]1CCN(Cc2ccc(OCCCN3CCCCC3)cc2)C1)c1ccc2ccccc2c1 [TCMDC-141775] | 63.18 | 
10 | Cc1nn(C)c(C)c1CN(Cc1nc(-c2cccc(Oc3ccccc3)c2)oc1C)C1CC1 [TCMDC-124629] | 8.903 | 
11 | Nc1ccc2nc(C=Cc3ccc(Cl)cc3)[nH]c2c1 [TCMDC-123608] | -19.77 | 
12 | CCCCN(C)CC#Cc1ccc2[nH]c(C)c(Cl)c(=O)c2c1 [TCMDC-136185] | 85.15 | 
13 | CC1CN(Cc2ccc(-c3ccc(-c4nc5ccc(F)cc5[nH]4)s3)cc2)CC(C)O1 (centres unmarked) [TCMDC-133819] | 9.471 | 
14 | CCC[C@@H]([C@@H](CC1CCC(C)CC1)C(=O)N[C@@H](CO)C(=O)Nc1nccs1)N(O)C=O (some centres unmarked) [TCMDC-138150] | 0.01446 | 
15 | O=C(Nc1ccc(C(F)(F)F)cc1)c1ccc(S(=O)(=O)NCC2CCCN(CC3CCCCC3)C2)cc1 (stereo not drawn) [TCMDC-133680] | -21.48 | 
16 | N#Cc1c(Cl)cccc1Oc1ccc(S(=O)(=O)NC2CCC(CN3CCC(c4c[nH]c5ccccc45)CC3)CC2)cc1 (centres unmarked) [TCMDC-140175] |  | 1.176
17 | CO/C(=C\C=C/c1cc2cc(Cl)c(Cl)cc2[nH]1)C(=O)NC1CC(C)(C)N(C)C(C)(C)C1 [TCMDC-139106] | -40.37 | 
18 | COc1ccc(-n2ncc(C(=O)N3CCC4(C3)C(=O)N(c3ccccc3)c3ccccc34)c2C)cc1 (stereo not drawn) [TCMDC-134122] | -6.778 | 
19 | C=C[C@H]1CN2CC[C@H]1C[C@H]2[C@H](O)c1ccnc2ccc(OC)cc12 [TCMDC-123484] |  | -1.615
20 | NOCCCOc1ccc(Cl)cc1 [TCMDC-123471] | 6.801 | 
21 | COc1ccccc1NC(=O)Nc1ccc(-c2cccc(-c3nc4ccccc4[nH]3)c2)cc1 [TCMDC-133206] | 15.44 | 
22 | CN1CCN(c2ccnc3ccc(NC(=O)Cc4ccc(-c5ccncc5)c5ccccc45)cc23)CC1 [TCMDC-139256] | 19.54 | 
23 | COc1ccc(CNC2CCN(C)CC2)cc1-c1ccc(S(=O)(=O)NCc2ccccc2)c(F)c1 [TCMDC-132262] | 59.53 | 

Row | SMILES | % Inhibition [%] | % Inhibition (% Inhibition) [%]
24 | C#CCOc1ccc2ccccc2c1CNCCCCCCNCc1c(OCC#C)ccc2ccccc12 [TCMDC-137838] | 115.4 | 
25 | O=C(OCc1ccccc1)N1CCc2c([nH]c3ccccc23)C1CCC(F)(F)F (centres unmarked) [TCMDC-134555] | -59.21 | 
26 | CN(c1ccc(NC(=O)Nc2cc(C(F)(F)F)ccc2F)cc1)c1ccnc(NCCN2CCCC2)n1 [TCMDC-141635] | 83.6 | 
27 | COc1ccc(CNCc2ccc(-c3cccc(-c4nc5ccc(C(F)(F)F)cc5[nH]4)c3)cc2)cc1 [TCMDC-132731] | -22.42 | 
28 | CN1CCC[C@@H](Oc2cc3c(cc2Br)CCN3C(=O)Nc2ccc(-c3ccncc3)c(Cl)c2)C1 [TCMDC-139237] | -19.19 | 
29 | CN(c1cc(NC(=O)c2ccccc2)ccn1)C1CCN(Cc2cccc(F)c2)CC1 [TCMDC-135011] | 9.307 | 
30 | COc1cc(OC)nc(-c2cccc(NC(=O)c3ccc4c(=O)n(CCN5CCCCC5)cnc4c3)c2)n1 [TCMDC-132360] | -43.17 | 
31 | CCN(CC)CCN(Cc1ccc(-c2ccc(C(F)(F)F)cc2)cc1)C(=O)Cn1c(CCc2ccc(F)cc2)nc(=O)c2ccccc21 [TCMDC-140943] | 79.23 | 
32 | CN(CCCN(C)c1cc(NC(=O)c2cccc(F)c2)ccn1)Cc1cccc(O)c1 [TCMDC-134952] | -21.83 | 
33 | CCCN(CCC)C(=O)c1cc(C(=O)N[C@@H](Cc2ccccc2)[C@H](O)CNCc2cccc(OC)c2)cc(N2CCCCS2(=O)=O)c1 [TCMDC-138893] | -16.98 | 
34 | CCOc1ccc2nccc([C@@H](O)[C@@H]3C[C@@H]4CCN3C[C@@H]4CC)c2c1 [TCMDC-123483] |  | -64.91
35 | CC(C)(NCc1ccc(OC(F)(F)F)cc1)c1nc(-c2ccc(Cl)c(O)c2)c(-c2ccncc2)[nH]1 [TCMDC-140709] | -27.3 | 
36 | Cc1cc(CN2CCC(C(=O)Nc3ccc(-c4nc5ccccc5[nH]4)cc3)CC2)oc1C [TCMDC-124612] | -34.2 | 
37 | CCOc1ccc(C(C)NC(=O)c2cc(Cl)ccc2OC)cc1OCC (centres unmarked) [TCMDC-125016] | 67.36 | 
38 | O=C(Nc1ccc(OC(F)(F)F)cc1)Nc1ccc([N+](=O)[O-])cc1 [TCMDC-123714] | -87.78 | 
39 | Cn1nc(-c2ccccc2F)c2cc(C(=O)Nc3cccnc3)sc21 [TCMDC-123581] | -8.367 | 
40 | Cc1c(Cn2ncc(N3CCC(N)CC3)c(Cl)c2=O)cccc1NC(=O)Nc1ccc(-c2ccccc2)cc1 [TCMDC-141931] | 109.1 | 
41 | CCCNC(=O)C1Cc2cc(OC)c(OC)cc2C2(N1)C(=O)N(Cc1cccc(OC)c1)c1ccccc12 (centres unmarked) [TCMDC-141464] | 26.41 | 
42 | CC(Cc1ccc(CN2CCN(Cc3ccccc3)CC2)cc1)NCC(O)c1cccc(C(F)(F)F)c1 (centres unmarked) [TCMDC-131534] | 42.03 | 
43 | CC(C)(C)Nc1nc(Nc2cccc([N+](=O)[O-])c2)nc(-n2ccnc2)n1 [TCMDC-123695] | -24.43 | 
44 | CN(C)CCN(C)Cc1ccc(-c2cccc(NC(=O)c3cccc(C#N)c3)c2)cc1 [TCMDC-132651] | -77.89 | 
45 | CCCNCc1ccc(-c2ccc(CN(CCOC)C(=O)c3ccccc3)cc2)nc1 [TCMDC-141540] | 44.11 | 
46 | CS(=O)(=O)Nc1cccc(-c2cnc3[nH]cc(-c4ccc(C(=O)O)c(F)c4)c3c2)c1 [TCMDC-136221] | 80.96 | 

Row | SMILES | % Inhibition [%] | % Inhibition (% Inhibition) [%]
47 | CN1CCN(CCNc2c3ccccc3nc3ccc4ccccc4c23)CC1 [TCMDC-137724] | 54.46 | 
48 | c1cn(CCCNc2ncc(-c3ccsc3)c(-c3nccs3)n2)cn1 [TCMDC-125364] | 29.61 | 
49 | CSc1nccc(-c2ccc(S(=O)(=O)NC3CCC(CN4CCC(c5c[nH]c6ccccc56)CC4)CC3)s2)n1 (centres unmarked) [TCMDC-131236] |  | 106.4
50 | CCCN(CCC)C(=O)c1cc(C(=O)N[C@@H](Cc2ccccc2)[C@H](O)CNCc2cccc(C(F)(F)F)c2)cc(N2CCCCS2(=O)=O)c1 [TCMDC-138883] | -16.54 | 
51 | CCCCCCC(C)c1cc(OCCN(CC)CC)c2c(c1)OC(C)(C)C=C2c1ccncc1 (stereo not drawn) [TCMDC-131641] | 78.51 | 
52 | CCNc1cc(C)nc(Nc2ccc(NC(=O)Cc3ccc(OC)cc3)cc2)n1 [TCMDC-124983] | 15.74 | 
53 | CCCCCN1CCC(NC(=O)c2ccc(C(=O)Nc3ccc(C(C)C)cc3)cc2)C1 (centres unmarked) [TCMDC-136744] | -20.17 | 
54 | CSc1nccc(-c2ccc(S(=O)(=O)NC3CCC(CN4CCC(c5c[nH]c6ccccc56)CC4)CC3)s2)n1 (centres unmarked) [TCMDC-131237] |  | 110.6
55 | Oc1ccc(Cl)cc1CN1CCCC(COC(c2ccc(F)cc2)c2ccc(F)cc2)C1 (stereo not drawn) [TCMDC-136034] | 8.672 | 
56 | Cc1cc(C2CCN(CCCCNC(=O)c3ccc(-c4ccc(C#N)cc4)cc3)CC2)c(C)cc1O [TCMDC-138817] | -58.22 | 
57 | O=C(NCCCCN1CCC(c2nc3ccccc3s2)CC1)c1cc2ccccc2[nH]1 [TCMDC-132779] | 6.014 | 
58 | CCNc1cc(C(=O)N[C@@H](Cc2ccccc2)[C@H](O)CN[C@@H](C)c2cccc(OC)c2)cc(N2CCCC2=O)c1 [TCMDC-138824] | -0.5109 | 
59 | CC1CN(c2ccnc3ccc(Sc4ccc(Oc5ccccc5)cc4)cc23)CC(C)N1 (centres unmarked) [TCMDC-135857] | 94.55 | 
60 | CNC(=O)c1cnc(Nc2ccc(N3CCN(C)CC3)cc2)nc1Nc1ccccc1OC [TCMDC-141382] | -26.7 | 
61 | O=C(Nc1ccc(Cl)cc1F)N[C@H]1CCN(CCCCCNC(=O)C2CC2c2ccc(Cl)c(Cl)c2)C1 (stereo partly drawn) [TCMDC-136269] | 0.8246 | 
62 | Cc1ccccc1C1CCN(C2CCC(NC(=O)/C=C/c3cccc(Cl)c3F)CC2)CC1 (centres unmarked) [TCMDC-133513] | -35.56 | 
63 | Clc1ccc(-c2nc3ccc(-c4ccc5nc(-c6ccc(Cl)cc6)[nH]c5c4)cc3[nH]2)cc1 [TCMDC-123460] | 1.652 | 
64 | COc1cc(OC)cc(-c2nc3c(C#N)c(OCCN(C)C)ccc3[nH]2)c1 [TCMDC-133764] | 10.97 | 
65 | O=C(Cc1ccc(NC(=O)c2ccc(O)c(-c3ccc(Cl)c(Cl)c3)c2)cc1)NCCc1ccc(Cl)c(Cl)c1 [TCMDC-140873] | 3.533 | 
66 | Cc1cccc2nc(-c3ccc(-c4ccc(CN5CCC(C(N)=O)CC5)cc4)s3)[nH]c12.O=C(O)C(F)(F)F [TCMDC-132695] | 10.69 | 
67 | CN1CCCC(CN2CCN(Cc3ccc(-c4ccc(-c5nc6ccc(F)cc6[nH]5)cc4)cc3)CC2)C1 (centres unmarked) [TCMDC-133908] | 90.06 | 
68 | COc1ccc(OC)c(Cc2cnc3nc(N)[nH]c(=O)c3c2C)c1 [TCMDC-138103] | 16.49 | 
